Measurements as given in PubChem BioAssay (Tox21).
Results filed as inconclusive are left out. Calls of active or inactive are those of the source. Calls follow the shape of the dose curve; as a rule, active = well fitted curve in the direction sought with a large enough effect in the repeat runs; inconclusive = weak or mixed curves; inactive = no such curve, though single readings can be large; an effect the other way counts as inactive or inconclusive.

Tests used:
[1] = qHTS RealTime-Glo MT Cell Viability Assay in HepG2 cells - 40 hour (AID 1224870); also: nearly all actives have a fitted effect of over 50% in size
Method in brief: (§1)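 HepG2 cells mixed with RealTime-Glo MT reagents (NanoLuc plus cell-permeant prosubstrate) were seeded at 600 cells/well, incubated 5 h at 37 C/5% CO2, then pinned with compounds in DMSO; nonlytic luminescence tracked viability during 40 h treatment.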

[2] = A CellTox Green Cytotoxicity Assay to monitor cytotoxicity in HEK293 cells - 40 hour (AID 1224871); also: nearly all actives have a fitted effect of over 45% in size
Method in brief: (§2)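 Dead-cell fluorescence measured kinetically: asymmetric cyanine dye, HEK293, 600 cells/well, 5 h settle, 23 nL cpd/DMSO, 37 C, reads 0–40 h every 8 h.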

[3] = qHTS RealTime-Glo MT Cell Viability Assay in HEK293 cells - 16 hour (AID 1224872); also: nearly all actives have a fitted effect of over 50% in size; also: potency is read from the fitted curve at half-maximal effect; as to activity change, negative = cytotoxicity: top concentration of the series differs between compounds
Method in brief: (§3)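 HEK293 cells seeded with NanoLuc/prosubstrate reagent, rested 5 h at 37 C, then dosed and kept at 37 C up to 40 h. Nonlytic real-time luminescence from viable cells read at 0, 8, 16, 24, 32 and 40 h.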

[4] = qHTS RealTime-Glo MT Cell Viability Assay in HepG2 cells - 8 hour (AID 1224873); also: nearly all actives have a fitted effect of over 55% in size
Method in brief: as §1

[5] = qHTS RealTime-Glo MT Cell Viability Assay in HEK293 cells - 40 hour (AID 1224874); conditions: RealTime-Glo luminescence; max response: hits give low values; also: nearly all actives have a fitted effect of over 50% in size; also: potency is read from the fitted curve at half-maximal effect
Method in brief: (§4)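 600 HEK293 cells per well, dispensed already mixed with RealTime-Glo MT reagents. Compound dosing came 5 h later. The same wells were read for luminescence at 0, 8, 16, 24, 32 and 40 h of exposure at 37 C.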

[6] = A CellTox Green Cytotoxicity Assay to monitor cytotoxicity in HEK293 cells - 24 hour (AID 1224875); also: series mostly up to about 77 µM; nearly all actives have a fitted effect of over 45% in size
Method in brief: as §2

[7] = A CellTox Green Cytotoxicity Assay to monitor cytotoxicity in HepG2 cells - 16 hour (AID 1224876); also: nearly all actives have a fitted effect of over 45% in size
Method in brief: (§5)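 First, HepG2 cells (600/well) mixed with reagent were plated; second, after 5 h at 37 C they received compounds via pintool; third, fluorescence was measured at 0 h through 40 h at 8 h intervals.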

[8] = qHTS RealTime-Glo MT Cell Viability Assay in HepG2 cells - 32 hour (AID 1224877); also: nearly all actives have a fitted effect of over 55% in size
Method in brief: (§6)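 HepG2 cells (600/well) were dispensed with RealTime-Glo reagents, incubated 5 h at 37 °C, then treated with compounds in DMSO for up to 40 h. Nonlytic NanoLuc luminescence reflecting viable cells was read at each stated time point.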

[9] = A CellTox Green Cytotoxicity Assay to monitor cytotoxicity in HepG2 cells - 24 hour (AID 1224878); also: nearly all actives have a fitted effect of over 45% in size
Method in brief: as §5

[10] = A CellTox Green Cytotoxicity Assay to monitor cytotoxicity in HepG2 cells - 40 hour (AID 1224879); also: nearly all actives have a fitted effect of over 40% in size
Method in brief: as §5

[11] = A CellTox Green Cytotoxicity Assay to monitor cytotoxicity in HepG2 cells - 0 hour (AID 1224882); also: nearly all actives have a fitted effect of over 35% in size
Method in brief: as §5

[12] = A CellTox Green Cytotoxicity Assay to monitor cytotoxicity in HepG2 cells - 32 hour (AID 1224883); also: nearly all actives have a fitted effect of over 50% in size
Method in brief: as §5

[13] = A CellTox Green Cytotoxicity Assay to monitor cytotoxicity in HEK293 cells - 8 hour (AID 1224884); also: nearly all actives have a fitted effect of over 35% in size
Method in brief: as §2

[14] = qHTS RealTime-Glo MT Cell Viability Assay in HepG2 cells - 16 hour (AID 1224885); also: nearly all actives have a fitted effect of over 50% in size
Method in brief: as §6

[15] = qHTS RealTime-Glo MT Cell Viability Assay in HEK293 cells - 24 hour (AID 1224886); also: nearly all actives have a fitted effect of over 50% in size; also: potency is read from the fitted curve at half-maximal effect; as to activity change, negative = cytotoxicity: top concentration of the series differs between compounds
Method in brief: as §3

[16] = A CellTox Green Cytotoxicity Assay to monitor cytotoxicity in HEK293 cells - 16 hour (AID 1224888); also: nearly all actives have a fitted effect of over 35% in size
Method in brief: as §2

[17] = qHTS RealTime-Glo MT Cell Viability Assay in HEK293 cells - 0 hour (AID 1224880)
Method in brief: as §4

[18] = A CellTox Green Cytotoxicity Assay to monitor cytotoxicity in HEK293 cells - 32 hour (AID 1224881); also: nearly all actives have a fitted effect of over 40% in size
Method in brief: as §2

[19] = qHTS RealTime-Glo MT Cell Viability Assay in HEK293 cells - 8 hour (AID 1224887); also: nearly all actives have a fitted effect of over 50% in size; also: potency is read from the fitted curve at half-maximal effect; as to activity change, negative = cytotoxicity: top concentration of the series differs between compounds
Method in brief: as §4

[20] = qHTS RealTime-Glo MT Cell Viability Assay in HepG2 cells - 0 hour (AID 1224889); also: nearly all actives have a fitted effect of over 50% in size
Method in brief: as §6
% is scaled to controls: 0 for no effect and ±100 for the full control effect.

O=C1c2ccccc2C(=O)C1c1ccc2cc(S(=O)(=O)O)cc(S(=O)(=O)O)c2n1
inactive: Potency [1] | Potency [2] | Potency [3] | outcome [4] | max response [5] -25.3% | Potency [6] | Potency [7] | Potency [8] | Potency [9] | Potency [10] | Potency [11] | Potency [12] | Potency [13] | outcome [14] | Potency [15] | Potency [16]

O=S(=O)(O)c1cc(Cl)c(Cl)cc1Cl
inactive: Potency [1] | Potency [2] | Potency [3] | outcome [4] | max response [5] -19.4% | Potency [6] | Potency [8] | Potency [10] | Potency [17] | Potency [18] | Potency [11] | Potency [12] | Potency [13] | outcome [14] | Potency [15] | Potency [19] | Potency [16] | Potency [20]

COC(=O)Cc1cccc2ccccc12
inactive: Potency [1] | Potency [2] | Potency [3] | outcome [4] | max response [5] -1.93% | Potency [6] | Potency [7] | Potency [8] | Potency [9] | Potency [17] | Potency [18] | Potency [11] | Potency [12] | Potency [13] | Potency [15] | Potency [19] | Potency [16] | Potency [20]

O=C(O)c1cccnc1Nc1cccc(C(F)(F)F)c1
inactive: Potency [1] | Potency [2] | Potency [3] | outcome [4] | Potency [6] | Potency [7] | Potency [8] | Potency [9] | Potency [10] | Potency [17] | Potency [18] | Potency [11] | Potency [12] | Potency [13] | outcome [14] | Potency [15] | Potency [19] | Potency [16] | Potency [20]

COC=O
inactive: activity change, negative = cytotoxic [1] 0.3% [at 6.97 µM] | cytotoxicity increase [2] -12.8% [at 6.97 µM] | activity change, negative = cytotoxicity [3] 11.7% [at 6.97 µM] | viability change, negative = cytotoxic [4] 6.21% [at 6.97 µM] | activity change [6] -10.8% [at 6.97 µM, hits give high values] | cytotoxicity increase [7] -4.94% [at 6.97 µM] | activity change, negative = cytotoxic [8] 2.87% [at 6.97 µM] | cytotoxicity [9] -6.04% [at 6.97 µM] | cytotoxicity increase [10] -7.18% [at 6.97 µM] | activity change, negative = cytotoxicity [17] -6.16% [at 6.97 µM] | cytotoxicity increase [18] -12.1% [at 6.97 µM] | cytotoxicity [11] 0.137% [at 6.97 µM] | cytotoxicity increase [12] -4.32% [at 6.97 µM] | cytotoxicity increase [13] -11.8% [at 6.97 µM] | activity change, negative = cytotoxic [14] 5.42% [at 6.97 µM] | activity change, negative = cytotoxicity [15] 14.1% [at 6.97 µM] | activity change, negative = cytotoxicity [19] 3.22% [at 6.97 µM] | activity change [16] -10.1% [at 6.97 µM, hits give high values] | activity change, negative = cytotoxicity [20] -11.5% [at 6.97 µM]

C=C[Si](OCC)(OCC)OCC
inactive: Potency [1] | Potency [2] | Potency [3] | outcome [4] | max response [5] 11.4% | Potency [6] | Potency [7] | Potency [8] | Potency [9] | Potency [11] | Potency [12] | Potency [13] | outcome [14] | Potency [19] | Potency [16] | Potency [20]

Cc1nc2sccn2c(=O)c1CCN1CCC(=C(c2ccc(F)cc2)c2ccc(F)cc2)CC1
active: Potency [3] 3.01 µM | Potency [5] 4.25 µM | Potency [15] 3.38 µM | Potency [19] 3.01 µM
inactive: Potency [1] | Potency [2] | outcome [4] | Potency [6] | Potency [7] | Potency [8] | Potency [9] | Potency [18] | Potency [11] | Potency [12] | Potency [13] | outcome [14] | Potency [16] | Potency [20]

NC(=O)c1cc[n+](CC2=C(C(=O)[O-])N3C(=O)[C@@H](NC(=O)Cc4cccs4)[C@H]3SC2)cc1
inactive: Potency [1] | Potency [2] | Potency [3] | outcome [4] | max response [5] 4.75% | Potency [6] | Potency [7] | Potency [8] | Potency [9] | Potency [17] | Potency [18] | Potency [11] | Potency [12] | Potency [13] | outcome [14] | Potency [15] | Potency [19] | Potency [16] | Potency [20]

CC(CN=Cc1ccccc1O)N=Cc1ccccc1O (stereo not drawn)
inactive: Potency [1] | Potency [2] | Potency [3] | outcome [4] | Potency [6] | Potency [7] | Potency [8] | Potency [9] | Potency [10] | Potency [17] | Potency [18] | Potency [11] | Potency [12] | Potency [13] | outcome [14] | Potency [19] | Potency [16] | Potency [20]

CC(C)=CCC[C@H](C)CCO
inactive: Potency [1] | Potency [2] | Potency [3] | outcome [4] | max response [5] -1.49% | Potency [6] | Potency [7] | Potency [8] | Potency [9] | Potency [17] | Potency [18] | Potency [11] | Potency [12] | Potency [13] | outcome [14] | Potency [15] | Potency [19] | Potency [16] | Potency [20]

CCOc1ccc(NC(C)=O)cc1N
inactive: Potency [1] | Potency [2] | Potency [3] | outcome [4] | Potency [6] | Potency [7] | Potency [8] | Potency [9] | Potency [10] | Potency [17] | Potency [18] | Potency [11] | Potency [12] | Potency [13] | outcome [14] | Potency [15] | Potency [19] | Potency [16] | Potency [20]

CCc1cnc(C(=O)O)c(C(=O)O)c1
inactive: Potency [1] | Potency [2] | Potency [3] | outcome [4] | Potency [6] | Potency [7] | Potency [8] | Potency [9] | Potency [10] | Potency [17] | Potency [18] | Potency [11] | Potency [12] | Potency [13] | outcome [14] | Potency [15] | Potency [19] | Potency [16] | Potency [20]
